Results published in PubChem BioAssay AID1233 (SRMLSC, 2008).
Results with a measured potency or affinity are listed apart. Unmarked numbers belong to inactive results.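 How the source made its calls: active means a dose-response curve fit returns a half-maximal inhibitory concentration, extrapolated values included; inactive means the fit returns no such concentration.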

What follows are compounds tested against HMG-CoA reductase [Enterococcus faecalis] (UniProt Q9FD70) (assay: class II HMG-CoA reductase inhibition potency – biochemical, Enterococcus faecalis, confirmation (AID 1233;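 further: 0% = full reaction carrier wells and 100% = background wells lacking mevalonate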)). Settings: purified E. faecalis HMGR, NADPH absorbance 340 nm kinetics; series mostly up to 100 µM; inhibition: at the top concentration.
In the case of `NC(=O)CSc1nnc(-c2ccc([N+](=O)[O-])cc2)o1`, the “inhibition” value is reported as -0.33%. In the case of `O=C(COC(=O)CCS(=O)(=O)c1ccc(Cl)cc1)NCCc1ccccc1`, the “inhibition” value is reported as -1.92%. `CC1SC(c2ccc(Cl)cc2)NC1=O` (stereo not drawn) was tested, and the “inhibition” value was 1.13%. For `COc1ccc(CC(=O)OCc2cc(=O)n3cc(Br)ccc3n2)cc1OC`, the “inhibition” value was -1.03%. `COc1ccc(CSc2nnnn2C)cc1[N+](=O)[O-]` was tested, and the “inhibition” value was -1.1%. With `NS(=O)(=O)c1ccc(N2C(=O)C3C4CC(C(Br)C4Br)C3C2=O)cc1` (stereo not drawn) the “inhibition” value was -8.3%. In the case of `O=C(NCC1CCCO1)c1ccc(Cl)c(F)c1F` (stereo not drawn), the “inhibition” value is reported as -2.73%. In the case of `CO/N=C/c1ccc(N2CCCC2)c([N+](=O)[O-])c1`, the “inhibition” value is reported as -0.65%. In the case of `Cc1ccsc1C=C1C(=O)c2ccccc2C1=O`, the “inhibition” value is reported as -0.95%. For `CCc1ccc(NC(=O)CSCc2ccc(C(=O)O)cc2)cc1`, the “inhibition” value was -6.21%. `CC1=C(C)C(=O)C(N2CCOCC2)=CC1=O` was tested, and the “inhibition” value was -4.26%. For `COc1ccc(-n2c(SCC(N)=O)nc3sc4c(c3c2=O)CCN(C)C4)cc1`, the “inhibition” value was 1.62%. In the case of `Cc1ccc(C(=O)CC2(O)C(=O)N(C)c3ccccc32)s1` (stereo not drawn), the “inhibition” value is reported as -4.08%. For `CC(C)(C)[C@H]1C=C(C(=O)N2CCN(Cc3ccc4c(c3)OCO4)CC2)O[C@@H](OCc2ccc(CO)cc2)C1`, the “inhibition” value was -1.99%. `CCOC(=O)c1c(C)nc2ccc(C)cn12` was tested, and the “inhibition” value was -4.75%. `Cc1ccc(S(=O)(=O)N2CCN(C(=O)CSc3nnc(-c4ccco4)o3)CC2)cc1` was tested, and the “inhibition” value was -0.58%. `Cc1nc(Nc2nc3ccccc3o2)nc2c1CCC2` was tested, and the “inhibition” value was -0.84%. With `C/C(=N\Nc1ccc(C(=O)O)cc1)c1ccc(-n2ccnc2)cc1` the “inhibition” value was 1.36%. For `O=[N+]([O-])c1ccc(N/N=C/c2ccc(O)c(O)c2O)c(S(=O)(=O)N2CCOCC2)c1`, the “inhibition” value was -14%. `COc1ccc(C(=O)C(C)OC(=O)c2cccc(S(=O)(=O)Nc3cc(Cl)c(OC)cc3OC)c2)cc1` (stereo not drawn) was tested, and the “inhibition” value was -1.47%. With `C/C(=N/NC(=O)c1cc(O)c(O)c(O)c1)c1ccc([N+](=O)[O-])cc1` the “inhibition” value was 7.14%. In the case of `O=C(N/N=C/c1cc(Br)cc(Br)c1O)c1cccc(N2CCCC2=O)c1`, the “inhibition” value is reported as -8.18%. For `Cc1cc(=O)[nH]c(N/N=C/c2ccc(N(C)C)cc2)n1`, the “inhibition” value was -14.6%. In the case of `O=C(COC(=O)CCc1c[nH]c2ccccc12)NC1CCS(=O)(=O)C1` (stereo not drawn), the “inhibition” value is reported as -4.04%. In the case of `COc1cccc(NC(=O)c2cc(-c3ccncc3)nc3c(C)cc(C)cc23)c1`, the “inhibition” value is reported as -5.32%. With `CCC(=O)N/N=C(\C)CC(=O)Nc1ccccc1-c1ccccc1` the “inhibition” value was 1.25%. For `COC(=O)c1ccc(NC(=O)Nc2ccccc2F)cc1`, the “inhibition” value was -8.11%. With `COc1ccc(C)cc1NC(=O)COC(=O)C1CCN(C(=O)c2ccc(Cl)cc2)CC1` the “inhibition” value was -3.39%. In the case of `Cc1cc(C(=O)N[C@H](c2ccccc2)[C@@]2(C)C[C@@H]2[C@@H](C)C(=O)Nc2ccc3ccccc3c2)no1`, the “inhibition” value is reported as -3.85%. For `Cc1cc(Nc2cccc([N+](=O)[O-])c2)c2ccccc2n1`, the “inhibition” value was -2.62%. In the case of `O=C(Cc1ccccc1)Nc1ccccc1CO`, the “inhibition” value is reported as -3.78%. With `O=C(O)c1cc(N/N=C/C(Cl)=C/c2ccccc2)ccc1Cl` the “inhibition” value was 0.35%. In the case of `CC(C)(C)OC(=O)N1CCC[C@H]1c1nnc(SCc2ccccc2F)o1`, the “inhibition” value is reported as -1.4%. For `OCC1CCCN(C(=S)Nc2ccc(Nc3ccccc3)cc2)C1` (stereo not drawn), the “inhibition” value was -3.22%. `S=C1NCCc2ccc(Cl)cc2C1c1ccccc1` (stereo not drawn) was tested, and the “inhibition” value was -3.66%. With `O=C(Nc1ccc(Cl)cc1)Nc1nnc(-c2ccncc2)s1` the “inhibition” value was 0.95%. With `Cn1c(SCC(=O)N2CCCC2=O)nnc1-c1ccccc1F` the “inhibition” value was -0.06%. In the case of `O=C1CN(C(=O)CSc2nc3cc(Cl)ccc3c(=O)n2Cc2ccccc2)c2ccccc2N1`, the “inhibition” value is reported as -1.36%.
